This is a sample that favours compounds with a hit; in the whole collection about 8.9% have one here.
IMPase Li cell = IMPase inhibition in cells with lithium potentiation; Potency, µM (series often up to 59.4 µM), inactives show top-dose activity, negative = IMPase inhibition, usual class: inhibitors; 210,000 compounds, 0.35% hits; CHO-M1 cells, IP1 TR-FRET (IP-One), carbachol + lithium;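 note: IP1 builds up when IMPase is blocked and the TR-FRET signal falls; potency is the fitted concentration of half-maximal effect; plate controls were basal vehicle for no effect and high inhibitor control for full effect; nearly all actives have a fitted effect of over 50% in size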
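Steps: plate 2000 CHO-M1 cells per well and culture 16–30 h; add compound and lithium; incubate 30 min, 37C; add d2-IP1 tracer and Eu cryptate anti-IP1 antibody in lysis buffer; read after 10 min at room temperature.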
IMPase cell inh = cell-permeable inhibitors of inositol monophosphatase (IMPase) | AID 901 | inhibition (IP1 accumulation), % at 46.1 µM | 120,000 tested, under 10 active | CHO-M1 cells, IP1 accumulation, HTRF TR-FRET ratio; active = well fitted curve in the direction sought with a large enough effect in the signal ratio, not every such curve was filed as active; inconclusive = small, poorly fitted or top-dose-only effect, or a change in a side signal; inactive = no such curve, though single readings can be large or run the other way; the % refers to the signal ratio;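 note: cells stimulated with carbachol in lithium chloride buffer; plate controls were DMSO basal wells for no effect and reference inhibitor wells for full effect; higher means more IMPase inhibition seen as more IP1 and lower FRET ratio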
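In this qHTS, compounds (final up to 46 uM) act on CHO-M1 cells that are then activated through the M1 receptor with carbachol, in pH 7.4 buffer containing 50 mM LiCl, for 30 min. IP1 accumulation is quantified by the IP-One immunoassay.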
12-hLO inh = blocks human 12-lipoxygenase activity; P18054; purified 12-hLO, xylenol orange hydroperoxide absorbance; Potency, µM (titrated, usually from 57.1 µM), for the others: top-dose activity change, negative = inhibition, actives largely listed as inhibitors; 150,000 compounds, 0.12% hits; note: potency is the fitted concentration of half-maximal effect; nearly all actives have a fitted effect of over 55% in size
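Hydroperoxide formation by human 12-lipoxygenase from 40 uM arachidonic acid was followed colorimetrically via ferric-xylenol orange complex, using the 573/405 nm absorbance ratio. Enzyme concentration was 150 nM, with 30 min reaction at room temperature.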
NPSR antag = antagonists of human neuropeptide S receptor cAMP signaling | CHO-NPSR cells, cAMP TR-FRET, antagonist mode | Potency, µM (titrated, usually from 38.3 µM), for inactives: at the top dose activity change, negative = inhibition, actives largely listed as inhibitors | 220,000 compounds, 1% hits | AID 1461; note: potency is the fitted concentration of half-maximal effect; nearly all actives have a fitted effect of over 50% in size
HPGD block = HPGD (human) dehydrogenase inhibition. P15428. purified HPGD, NADH fluorescence kinetic, PGE2 substrate. Potency, µM, for the others: at the highest dose activity change, negative = inhibition, hits mostly inhibitors. 150,000 compounds, 4.3% hits; active = well fitted inhibition curve with a large enough effect, not every such curve was filed as active; inconclusive = small, poorly fitted or top-dose-only effect, or another doubt; inactive = no such curve, though single readings can be large or run the other way; note: potency is the fitted concentration of half-maximal effect
Target sequence (P15428 whole entry, looked up): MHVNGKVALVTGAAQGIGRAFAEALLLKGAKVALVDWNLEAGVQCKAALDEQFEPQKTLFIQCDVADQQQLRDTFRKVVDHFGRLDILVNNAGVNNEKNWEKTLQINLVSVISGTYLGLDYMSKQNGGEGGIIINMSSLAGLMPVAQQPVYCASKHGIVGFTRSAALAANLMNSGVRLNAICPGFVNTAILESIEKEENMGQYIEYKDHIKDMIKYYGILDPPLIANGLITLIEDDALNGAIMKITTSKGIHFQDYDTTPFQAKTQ
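NADH formation kinetics: reaction with 30 uM PGE2 and 1 mM NAD+ (final), 20 nM enzyme, Tris-HCl pH 8 with Tween 20, after 15 min compound preincubation at room temperature. Fluorescence change, last versus first of five reads.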
ALDH1A1 block = blocks purified human ALDH1A1 activity | 220,000 compounds, 7.3% hits | AID 1030 | Purified ALDH1A1, NADH fluorescence, propionaldehyde substrate | P00352 | Potency, µM (doses to about 75.3 µM), without a hit: at the highest dose activity, negative = inhibition, most hits filed as inhibitors; active = well fitted inhibition curve with a large enough effect, not every such curve was filed as active; inconclusive = small, poorly fitted or top-dose-only effect, or another doubt; inactive = no such curve, though single readings can be large or run the other way;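 note: potency is the fitted concentration of half-maximal effect; plate controls were no enzyme wells and a reference inhibitor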
Target sequence (P00352 whole entry, looked up): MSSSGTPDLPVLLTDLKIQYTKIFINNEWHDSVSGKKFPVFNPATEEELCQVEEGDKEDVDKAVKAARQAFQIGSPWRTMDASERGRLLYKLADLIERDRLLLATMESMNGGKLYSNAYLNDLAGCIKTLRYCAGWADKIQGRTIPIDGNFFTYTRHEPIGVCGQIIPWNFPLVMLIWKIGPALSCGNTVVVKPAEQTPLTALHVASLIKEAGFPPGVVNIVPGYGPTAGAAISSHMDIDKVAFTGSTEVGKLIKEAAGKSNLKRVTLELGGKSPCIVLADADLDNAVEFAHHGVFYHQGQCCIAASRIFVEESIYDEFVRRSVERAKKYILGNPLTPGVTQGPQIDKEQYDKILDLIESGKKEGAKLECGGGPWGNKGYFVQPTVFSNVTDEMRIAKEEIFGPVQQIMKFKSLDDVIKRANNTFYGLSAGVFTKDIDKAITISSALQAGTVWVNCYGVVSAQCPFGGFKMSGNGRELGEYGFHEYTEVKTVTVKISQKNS
* = called active by the depositor; u = inconclusive; x = no result shown; ! = a repeat was not active; [ ] = dose if it differs, or a comment. Unless noted, calls come from the whole dose curve; as a rule, active = well fitted curve in the direction sought with a large enough effect; inconclusive = small, poorly fitted or top-dose-only effect, or another doubt; inactive = no such curve, though single readings can be large; an effect the other way counts as inactive or inconclusive. Unless noted, % is set by controls: 0 for no effect and ±100 for the full control effect.

SMILES	IMPase Li cell	IMPase cell inh	12-hLO inh	NPSR antag	HPGD block	ALDH1A1 block
CC(C)C#N	20.2%	x	-0.1%	x	-13.7%	15.8%
Cc1ccc(CC2C(=O)N(C)C(=O)N(C)C2=O)s1	22.0%[38.3 µM]	-3.6	-11.6%	-11.3%[46.1 µM]	u	20µM*
S=c1[nH]nc(-c2ccco2)n1/N=C/c1cccs1	-2.8%	3.4	-8.3%	7.4%	28.2µM*	25.1µM*
CCn1c(O)c(C(=O)CC2NCCc3ccccc32)c(=O)n(CC)c1=S (stereo unspecified)	23.8%[38.3 µM]	5.5	-4.7%	-28.6%[46.1 µM]	-13.5%	1.26µM*
COc1ccc(CC2C(=O)N(C)C(=O)N(C)C2=O)c(OC)c1	0.4%	14.0	-1.6%	-2.5%[46.1 µM]	-4.1%	-15.6%
O=C1NC(=O)C(=Cc2ccccc2OCCOc2ccc([N+](=O)[O-])cc2)C(=O)N1	9.2%	x	x	-30.8%	x	14.1µM*
O=C1CC2(CCCC2)CC(=O)N1CCCCN1CCN(c2ncccn2)CC1	13.9%	2.8	-5.5%	-13.8%[46.1 µM]	4.8%	3.55µM*
c1ccc2c(c1)Nc1ccccc1S2	3.5%	x	14.1µM*	-30.2%	-16.0%	1.5%
C[C@H]1CC[C@@H]2[C@@H](C)[C@H]3[C@H](C[C@H]4[C@@H]5CC=C6CC(O[C@@H]7O[C@H](CO)[C@H](O)[C@H](O[C@@H]8O[C@H](CO)[C@@H](O)[C@H](O)[C@H]8O)[C@H]7O[C@H]7O[C@@H](C)[C@H](O)[C@@H](O)[C@H]7O)CC[C@]6(C)[C@H]5CC[C@]34C)N2C1 (stereo partly specified)	38.0%	x	-4.2%	x	-4.2%	22.4µM*
O=C1CCCC2C3CCCN4CCCC(CN12)C34 (stereo unspecified)	26.0%[38.3 µM]	2.1	3.6%	1.6%[46.1 µM]	-7.9%	-2.1%
COc1ccc2c(c1O)-c1cc(O)cc3c1[C@@H](C2)N(C)CC3	-10.9%	x	x	x	x	u
CC(=NCc1ccc2c(c1)OCO2)c1c(O)n(-c2ccccc2)c(=O)[nH]c1=O	x	x	x	-22.2%	x	x
O=C(Nc1ccccc1)c1cc([N+](=O)[O-])ccc1N1CCNCC1	3.5%	x	x	0.7%	x	4.2%
Cc1ccc(-n2nnnc2SCC(=O)Nc2sc(C)c(C)c2C#N)cc1C	15.8%[38.3 µM]	u	-2.2%	-12.9%[46.1 µM]	-19.8%	15.8µM*
CC(/C=C(\C)Nc1ccccc1)=Nc1ccccc1	-2.1%	x	x	-6.3%	x	25.1µM*
C#CCO	-4.5%	x	-0.8%	x	-1.9%	22.4µM*
Cc1nc2cc([N+](=O)[O-])ccc2c(=O)n1-c1ccccc1[N+](=O)[O-]	4.6%	x	x	-0.8%	x	31.6µM*
COc1cc(C=C2C(=O)NC(=O)NC2=O)ccc1OCc1ccc([N+](=O)[O-])cc1	2.9%	x	x	-25.4%	x	15µM*
O=C(NC(Oc1ccccc1)C(Cl)(Cl)Cl)c1ccccc1 (stereo unspecified)	23.6%[38.3 µM]	10.5	8.1%	-8.5%[46.1 µM]	-9.3%	19.8%
CCCCC/C=C\C/C=C\C/C=C\C/C=C\CCCC(=O)NCc1ccc(O)c(OC)c1	-16.1%	x	-21.2%[0.00818 µM]	x	31.6µM*	25.1µM*
CC(Cc1cccs1)NCc1ccccc1 (stereo unspecified)	-2.9%	x	x	6.9%	x	4.8%
O=CC1=C(N2CCOCC2)/C(=C\c2ccccc2)CC1	-3.4%	x	x	9.3%	x	3.55µM*
Cc1cc(C=C(C#N)C#N)ccc1N1CCCC1	22.0%	x	x	-49.2%	x	u
CN1CCCC(C(=O)c2ccccc2)C1 (stereo unspecified)	13.8%[38.3 µM]	u	2.9%	4.5%[46.1 µM]	-7.8%	7.5%
CCOC(=O)C(NC(=O)C(Cc1ccc(N(CCCl)CCCl)cc1)NC(C)=O)C(C)C (stereo unspecified)	18.6%	x	x	-57.5%	x	u
SMILES	IMPase Li cell	IMPase cell inh	12-hLO inh	NPSR antag	HPGD block	ALDH1A1 block
O=P1(Oc2ccccc2)CC=C[C@H](COCc2ccccc2)O1 (stereo partly specified)	x	x	x	1.1%	x	x
Oc1cc2c(cc1O)[C@H]1c3ccccc3CN[C@H]1CC2	1.6%	-1.4	-10.5%	x	8.91µM*	u
Cc1cc(Cl)ccc1C(=O)C1CCCN(Cc2ccon2)C1 (stereo unspecified)	13.5%	x	x	6.6%	x	-3.5%
c1ccc(NNc2ccccc2)cc1	6.6%	x	-8.4%	x	4.2%	10µM*
CC(=O)Nc1ccccc1C(=O)OCC(=O)c1ccccc1Cl	2.1%	x	1.1%	-2.8%	-9.7%	-10.9%
Cc1nc2ccc(Cl)cn2c1P(=S)(N1CCOCC1)N1CCOCC1	2.1%[38.3 µM]	8.2	-0.2%	4.4%[46.1 µM]	-4.1%	10.4%
Cc1ccc(NC(=S)NCC2CCCO2)cc1 (stereo unspecified)	-7.3%[38.3 µM]	2.7	-1.5%	-11.9%[46.1 µM]	25.1µM*	-13.0%
c1cnc(N2CCC3(CCNCC3)CC2)nc1	12.5%	x	0.0%	x	-12.9%	-16.2%
O=C(O)c1cc(O)c(O)c(O)c1	-20.1%	x	4.7%	x	7.08µM*!	2µM*
CCC(=NCC1CCCO1)c1c(O)n(-c2ccc(OC)cc2)c(=O)[nH]c1=O (stereo unspecified)	x	x	x	-3.6%	x	12.2%
COc1cccc(N2C(=O)NC(=O)C3(Cc4cc(C)ccc4N(C)C3)C2=O)c1 (stereo unspecified)	-5.9%[38.3 µM]	-5.8	0.0%	1.4%[46.1 µM]	-21.8%	20µM*
CCn1c(O)c(C=Nc2ccc(N3CCOCC3)cc2)c(=O)n(CC)c1=S	22.1%[38.3 µM]	6.3	4.0%	-20.1%[46.1 µM]	-14.8%	-6.2%
Oc1cc(Cl)ccc1Oc1ccc(Cl)cc1Cl	2.1%	x	-4.9%[0.00818 µM]	x	7.94µM*	1.4%
N[C@@H](Cc1cc(O)c(O)cc1O)C(=O)O	x	-3.1	-18.0%	x	x	x
CC(C)n1c(=O)c(C=Nc2ccc(F)cc2)c(O)n(Cc2ccco2)c1=O	5.6%	x	-3.2%	-25.2%	-29.6%	11.2µM*
c1ccc(NC2=Nc3ccccc3CC2)cc1	9.9%[38.3 µM]	8.8	7.6%	3.8%[46.1 µM]	-11.4%	u
Cc1cccn2c(=O)c3c(nc12)N1CCC(Cc2ccccc2)CC1C1(C3)C(=O)N(C)C(=O)N(C)C1=O (stereo unspecified)	41.8%[38.3 µM]	17.6	-12.5%	u	u	u
CCC(=Nc1cccc(C(F)(F)F)c1)c1c(O)n(C)c(=O)n(C)c1=O	x	x	x	-7.1%	x	x
NCC1(CC(=O)O)CCCCC1	2.2%	-13.5	-3.4%	12.5%	-3.3%	-0.6%
CCCCN1C(=O)NC(=O)C2(Cc3cc(C)ccc3N(C)C2)C1=O (stereo unspecified)	21.6%[38.3 µM]	-11.4	-1.1%	-20.0%[46.1 µM]	-10.2%	10µM*
O=C1C=Cc2ccccc2C1=O	2.2%	x	-23.5%	-8.7%	7.94µM*	14.1µM*

Compound activity (PubChem BioAssay)
